Screening data: PubChem, National Center for Advancing Translational Sciences (NCATS)
Only a selection was taken, and hits are over-represented in it overall.
LmPK inh: blocks Leishmania mexicana pyruvate kinase activity; 290,000 compounds, 0.37% hits; AID 1721; purified LmPK, Kinase-Glo ATP luminescence, 1 h; Q27686; Potency, µM (series often up to 57.5 µM), most hits filed as inhibitors
Target sequence (Q27686 whole entry, looked up): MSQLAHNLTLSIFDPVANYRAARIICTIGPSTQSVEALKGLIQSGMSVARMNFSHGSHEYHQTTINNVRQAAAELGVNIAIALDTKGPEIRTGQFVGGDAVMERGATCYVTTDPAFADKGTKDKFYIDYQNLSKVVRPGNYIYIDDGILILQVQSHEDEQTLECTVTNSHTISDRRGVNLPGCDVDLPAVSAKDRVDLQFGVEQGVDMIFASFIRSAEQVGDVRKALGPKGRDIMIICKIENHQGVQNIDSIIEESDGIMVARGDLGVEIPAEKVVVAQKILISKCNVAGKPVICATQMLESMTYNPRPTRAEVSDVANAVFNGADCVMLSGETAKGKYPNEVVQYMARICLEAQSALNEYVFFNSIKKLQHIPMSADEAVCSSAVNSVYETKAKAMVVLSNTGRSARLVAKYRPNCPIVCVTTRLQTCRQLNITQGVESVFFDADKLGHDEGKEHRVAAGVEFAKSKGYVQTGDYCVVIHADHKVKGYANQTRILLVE
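Screened at intermediate enzyme activity to detect both inhibitors and activators: LmPK at 0.1 nM, with a 0.5 nM enzyme column as activation reference. PEP 0.5 mM, ADP 0.1 mM; ATP detected by luminescence after 1 h.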
CHX counter: counter-screen for Shiga toxin inhibitors: cycloheximide protein synthesis inhibition. 300,000 compounds, 12% hits. max response, %. cell reporter, cycloheximide protein synthesis inhibition counterscreen. AID 2314; in the data active = max response mostly above about 13%, no sharp cut-off; inactive = mostly below about 14%; note: read at 38.3 µM for the half of the compounds with a filed dose
Giardia FBPA inh: inhibitors of Giardia lamblia fructose-1,6-bisphosphate aldolase | A8B2U2 | purified Giardia FBPA | Potency, µM (titrated, usually from 59.6 µM), usual class: inhibitors | 290,000 compounds, 0.71% hits | AID 2451; note: nearly all actives have a fitted effect of over 55% in size
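Giardia FBPA (40 nM reagent) was preincubated 10 min at RT with compound (up to 57.5 uM final), then substrate plus GAPDH/TPI/NAD/arsenate coupling system with diaphorase/resazurin was added; resorufin fluorescence (525/598 nm) was read after 20 min.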
RE007 growth inh: less growth of the S. pombe RE007 Vpr strain; S. pombe RE007 Vpr strain, BacTiter-Glo ATP luminescence, 24 h; Potency, µM (series often up to 92.2 µM), hits mostly inhibitors; 360,000 compounds, 0.21% hits; AID 651644; active = well fitted falling curve with a large enough effect; inconclusive = small, poorly fitted or top-dose-only effect; inactive = no such curve, though single readings can be large or run the other way; note: nearly all actives have a fitted effect of over 50% in size
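Fission yeast RE007 carrying one integrated HIV-1 vpr copy, seeded at OD 0.01 in PMG+AL medium with 23 nL pinned compound. Grown 24 h at 30 degrees; viability read by BacTiter-Glo luminescence after 5 min.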
Tb PYK inh: blocks Trypanosoma brucei pyruvate kinase. Q57TT1. TbPYK enzyme, Kinase-Glo Plus ATP luminescence, 45 min. Potency, µM (top dose mostly 76.8 µM), most hits filed as inhibitors. 410,000 compounds, 0.12% hits; note: nearly all actives have a fitted effect of over 50% in size
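Screened from lowest to highest concentration, compounds were pinned into TbPYK/substrate mixtures, and ADP (130 uM final) was added. Plates sat at room temperature for 45 min prior to Kinase-Glo Plus detection by luminescence.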
Shiga toxin inh: blocks Shiga toxin action in Vero cells; inhibition, % at 38.7 µM; 290,000 compounds, 9.2% hits; Vero cells, Shiga toxin protein synthesis inhibition reporter; in the data active = inhibition mostly above about 28%, no sharp cut-off; inactive = mostly below about 43%
Large screens that a line does not name were inactive. Unless noted, calls come from the whole dose curve; as a rule, active = well fitted curve in the direction sought with a large enough effect; inconclusive = small, poorly fitted or top-dose-only effect, or another doubt; inactive = no such curve, though single readings can be large; an effect the other way counts as inactive or inconclusive.

O=c1ccnc(S/C=C/c2ccccc2)[nH]1	CHX counter 35
C/C(=N\NC(=O)c1cccs1)c1cccnc1	none
CCCCC(=O)N/N=C/c1ccc(Sc2cccc3cccnc23)o1	CHX counter 39, Giardia FBPA inh inconclusive
Cc1ccc(N(CC(=O)NCc2ccco2)C(=O)CCC(=O)Nc2ccccn2)c(C)c1	Shiga toxin inh 34
O=C(NCCN1C(=O)C2C3C=CC(C3)C2C1=O)Nc1cccnc1 (configuration not stated)	none
O=C(O)c1ccc(Br)cn1	Giardia FBPA inh inconclusive
CC(C)c1ccc(S(=O)(=O)/N=C2\C=C(NS(=O)(=O)c3ccccc3)C(=O)c3ccccc32)cc1	Giardia FBPA inh inconclusive, RE007 growth inh inconclusive
Fc1cccc(CSc2nc3ncccc3[nH]2)c1	CHX counter 51, Shiga toxin inh 94
S=C(c1ccc(-c2cccc(Cl)c2)o1)N1CCOCC1	CHX counter 43, Shiga toxin inh 188
CCCn1c(=O)c(C(=O)Nc2ncccc2O)c(O)c2ccccc21	Giardia FBPA inh inconclusive
CC(Oc1ccccc1F)C(=O)Nc1ccc2ccccc2c1 (configuration not stated)	CHX counter 45, Shiga toxin inh 80
CC(C)C(OC(=O)c1ccccc1)c1nccc2ccccc12 (configuration not stated)	CHX counter 49, Shiga toxin inh 86
COc1ccc(N2CCN(C(=O)c3ccc(NS(=O)(=O)c4ccccc4)cc3)CC2)cc1	CHX counter 20
CCc1cccc(NC(=O)CC2Oc3ccc(C)cc3NC2=O)c1 (configuration not stated)	none (no result: LmPK inh, CHX counter, Giardia FBPA inh, RE007 growth inh, Shiga toxin inh)
CCn1nnc(NC(=O)c2ccc(-c3ccccc3[N+](=O)[O-])o2)n1	CHX counter 17
CCC1CCCCN1C(=O)CCS(=O)(=O)c1cc2c(cc1C)NC(=O)CO2 (configuration not stated)	none (no result: LmPK inh, CHX counter, Giardia FBPA inh, RE007 growth inh, Shiga toxin inh)
O=[N+]([O-])c1ccccc1-c1ccc(C(=S)N2CCCCC2)o1	CHX counter 58, Giardia FBPA inh inconclusive, Shiga toxin inh 63
Cc1ccc(OCCn2cccc2/C=C2/C(=O)NC(=O)N(Cc3ccco3)C2=O)cc1	CHX counter 22, Shiga toxin inh 37
O=C(Nc1cccnc1)c1ccc(COc2ccccc2Br)cc1	CHX counter 24
CC[C@H](C)[C@H](NC(=O)CNC(=O)[C@@H](NC(=O)[C@@H](NC(=O)[C@H](Cc1ccc(O)cc1)NC(=O)[C@H](CC(C)C)NC(=O)[C@H](C)NC(=O)[C@H](CCC(N)=O)NC(=O)CNC(=O)[C@@H]1CCCN1C(=O)CNC(=O)[C@H](Cc1ccccc1)NC(=O)[C@H](Cc1cnc[nH]1)NC(=O)[C@@H](NC(=O)CNC(=O)[C@H](CCCNC(=N)N)NC(=O)[C@H](CCCNC(=N)N)NC(=O)[C@@H](NC(=O)[C@H](CC(N)=O)NC(=O)[C@@H](N)CS)[C@@H](C)O)[C@@H](C)CC)[C@@H](C)O)[C@@H](C)O)C(=O)O	none (no result: LmPK inh, RE007 growth inh, Tb PYK inh)
Cc1ccc(C(=O)NCC(=O)OCC(=O)/C=C2\N(C)c3ccccc3C2(C)C)cc1C	none
CCn1cc2nc(SCc3cccc(C(F)(F)F)c3)n(Cc3ccc(OC)cc3)c(=O)c2n1	none (no result: LmPK inh, CHX counter, Giardia FBPA inh, RE007 growth inh, Shiga toxin inh)
CCOC(=O)C1(Cc2ccccc2Cl)CCN(C(=O)CCn2ccnc2C)CC1	CHX counter 42, Shiga toxin inh 68
Cc1ccc(CCCNC(=O)C2CCC(=O)N(Cc3cccc(F)c3)C2)cc1 (configuration not stated)	CHX counter 13.8
Cc1c(Cl)cccc1NC(=O)c1cc2sccc2n1Cc1ccc(F)cc1	none (no result: LmPK inh, CHX counter, Giardia FBPA inh, RE007 growth inh, Shiga toxin inh)
CCOC(=O)C1(CCc2ccccc2)CCN(C(=O)CCc2cnn(C)c2)CC1	none
COc1ccc(-n2nc(C(=O)NCC(=O)N3CCN(c4ccccc4)CC3)c3ccccc3c2=O)c(OC)c1	none
C/C(=N/O)c1cccc(N2Cc3ccccc3C2)c1	CHX counter 18, Shiga toxin inh 51
COCCNC(=O)C(c1ccccc1)N(Cc1cccs1)C(=O)Cn1nnc2ccccc21 (configuration not stated)	none
COc1ccc(OC)c(CNC(=O)Cn2ncc3c([nH]c4ccc(C)cc43)c2=O)c1	none (no result: LmPK inh, CHX counter, Giardia FBPA inh, RE007 growth inh, Shiga toxin inh)
COc1ccc(C2Nc3ccccc3C(=O)N2Cc2ccccc2)cc1COc1ccccn1 (configuration not stated)	none
COC(=O)c1ccc(CN(C)S(=O)(=O)c2cccs2)cc1	CHX counter 56, Shiga toxin inh 76
COc1ccc(Cl)cc1NC(=O)CN(C)C(=O)c1ccc(-n2cncn2)cc1	none (no result: LmPK inh, CHX counter, Giardia FBPA inh, Shiga toxin inh)
Cc1ccc(NC(=S)NC2CCSc3ccccc32)cc1 (configuration not stated)	none
COc1ccc2cc(C(=O)NCCc3ccccc3)[nH]c2c1	CHX counter 22
CCc1nnc(NC(=O)Nc2ccccc2OC)s1	CHX counter 35, Shiga toxin inh 91
O=C1NC[C@H](Cc2ccccc2)N(CC2CCCCC2)C1=O	none
CCCCCCn1c(/C=C/c2ccccc2)nc2ccccc21	CHX counter 47, Shiga toxin inh 101 (no result: LmPK inh, Giardia FBPA inh, RE007 growth inh)
Nc1nonc1-c1noc(COc2ccccc2Cl)n1	CHX counter 23, Shiga toxin inh 83
CS(=O)(=O)Nc1ccccc1C(=O)NCCSc1ccccc1	none
Cc1nc(-c2ccccc2)sc1-c1ccnn1C	CHX counter 35, Shiga toxin inh 81
CN(C(=O)CN(C)S(=O)(=O)c1ccc(F)cc1)c1c(N)n(Cc2ccccc2)c(=O)[nH]c1=O	none (no result: LmPK inh, CHX counter, Giardia FBPA inh, Shiga toxin inh)
O=C(Nc1cccc(NC(=O)c2ccc(Br)o2)c1)c1ccccc1	none
COc1ccc(-c2onc(C)c2C)cc1S(=O)(=O)Nc1cccc(C#N)c1	none (no result: LmPK inh, CHX counter, Giardia FBPA inh, RE007 growth inh, Shiga toxin inh)
O=c1[nH]nc(Cc2ccc3ccccc3n2)c2ccccc12	CHX counter 28, Shiga toxin inh 36
Cc1nc(C)c(-c2csc(NCc3ccco3)n2)s1	CHX counter 30
CCc1ccc(NC(=O)[C@H](Cc2c[nH]c3ccccc23)NC(=O)[C@@H]2Cc3ccccc3CN2)cc1	Giardia FBPA inh inconclusive, Shiga toxin inh 28
O=C(NCCC1CC1(Cl)Cl)Nc1ccccc1 (configuration not stated)	Shiga toxin inh 53
Fc1ccccc1SCc1nnc(-c2ccccc2Br)o1	CHX counter 53.3, Tb PYK inh 31.6µM, Shiga toxin inh 141.4
CCOc1ccc(NC(=O)CN(C)S(=O)(=O)c2ccc3c(c2)CCC(=O)N3)cc1	none
CCOc1ccc(NC(=O)Nc2nnc(N3CCCCC3C)s2)cc1 (configuration not stated)	none (no result: LmPK inh, CHX counter, Giardia FBPA inh, RE007 growth inh, Shiga toxin inh)
CCn1c(/C=C/c2ccc(F)cc2)nc2ccccc2c1=O	none (no result: Shiga toxin inh)
COc1ccc(C(=O)NC(=S)N2CCCc3ccccc32)cc1OC	CHX counter 21
CCN(Cc1ccccc1)c1ccc(N=Nc2nn(C)c(C)c2[N+](=O)[O-])cc1	CHX counter 17
Cc1ccc(/C=C(\C#N)C(=O)NCc2ccco2)o1	CHX counter 43, Shiga toxin inh 66
CCCCCCC1/C(=N\NC(=O)c2ccccc2)CCC1C(=O)OC (configuration not stated)	CHX counter 35, Shiga toxin inh 80
Cc1cc(C(=O)Nc2ccc(Br)cn2)sc1C	RE007 growth inh inconclusive (no result: LmPK inh, CHX counter, Giardia FBPA inh, Shiga toxin inh)
Cc1ccccc1-c1ccc(CN2CCN(C)C(CCO)C2)cc1 (configuration not stated)	CHX counter 11.2, Shiga toxin inh 19.4
Cc1ccc(O)c(N=Nc2ccccc2)n1	RE007 growth inh inconclusive, Tb PYK inh inconclusive (no result: LmPK inh, CHX counter, Shiga toxin inh)
Cc1cc(NC(=O)Nc2cccc(Cl)c2)no1	none (no result: LmPK inh, CHX counter, Giardia FBPA inh, Shiga toxin inh)
